Assay outcomes from PubChem.
EPAC1 ag: activates human EPAC1 exchange factor. EPAC1 agonist qHTS, biochemical assay; response scale: 100% = response to 6.5 mM cAMP. hit rate 0.073% among 360,000. O95398. Potency, µM (titrated, usually from 154 µM), for the others: at the highest dose activation, usual class: activators; further: nearly all actives have a fitted effect of over 60% in size
Target sequence (O95398 whole entry, looked up): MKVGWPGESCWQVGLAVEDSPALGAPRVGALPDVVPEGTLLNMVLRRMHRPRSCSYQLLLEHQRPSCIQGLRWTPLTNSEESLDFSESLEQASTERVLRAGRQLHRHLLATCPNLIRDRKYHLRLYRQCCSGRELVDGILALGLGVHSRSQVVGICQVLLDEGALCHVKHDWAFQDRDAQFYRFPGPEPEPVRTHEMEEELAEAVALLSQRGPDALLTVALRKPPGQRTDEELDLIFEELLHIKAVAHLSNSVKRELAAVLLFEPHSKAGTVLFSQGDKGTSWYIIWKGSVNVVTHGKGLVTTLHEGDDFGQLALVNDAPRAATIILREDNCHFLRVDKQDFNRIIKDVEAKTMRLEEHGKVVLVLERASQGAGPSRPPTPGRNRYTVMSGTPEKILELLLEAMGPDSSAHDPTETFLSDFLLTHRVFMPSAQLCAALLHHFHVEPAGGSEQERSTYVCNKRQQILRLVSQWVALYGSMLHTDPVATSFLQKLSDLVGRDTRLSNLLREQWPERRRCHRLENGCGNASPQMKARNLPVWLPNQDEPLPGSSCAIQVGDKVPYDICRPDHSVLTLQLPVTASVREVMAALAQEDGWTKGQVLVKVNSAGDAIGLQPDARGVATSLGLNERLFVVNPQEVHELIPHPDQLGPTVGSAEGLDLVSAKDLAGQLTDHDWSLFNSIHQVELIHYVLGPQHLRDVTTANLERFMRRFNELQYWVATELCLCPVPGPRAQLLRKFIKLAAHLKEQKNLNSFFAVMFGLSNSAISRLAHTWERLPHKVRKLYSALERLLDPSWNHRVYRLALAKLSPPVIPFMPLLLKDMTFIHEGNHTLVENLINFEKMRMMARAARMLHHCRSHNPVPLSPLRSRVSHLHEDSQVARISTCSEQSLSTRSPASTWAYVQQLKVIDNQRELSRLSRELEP
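Read-out is the fluorescence drop as BODIPY-GDP leaves Rap1B (480 nm excitation, 540 nm emission), recorded every 5 minutes over 30 minutes. Reactions held 100 nM EPAC1, 250 nM Rap1B–BODIPY-GDP and 50 uM GDP, with 6.5 mM cAMP setting full activation.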
BRCA1 expr up: activators of BRCA1 expression | Potency, µM (series often up to 46.1 µM), inactives show at the top dose activation, hits mostly activators | hit rate 1.1% among 380,000 | MCF7-BRCA1-FFLuc reporter, luminescence, 48 h; response scale: scaled: vehicle 0%, 10 µM genistein 100%; further: nearly all actives have a fitted effect of over 80% in size
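Activators of BRCA1 expression were detected as increased firefly luciferase luminescence in engineered MCF7 cells after 48 h compound incubation. Signals were scaled to genistein 10 microM as full activation.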
EPAC1 antagonist: EPAC1 (human) antagonism; O95398; EPAC1 GEF assay, Rap1b-BODIPY-GDP exchange fluorescence; Potency, µM (highest dose often 115 µM), for inactives: at the top dose activity change, negative = inhibition, most hits filed as inhibitors; hit rate 0.14% among 360,000; AID 720709;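 further: plate controls were vehicle for no effect and positive control for full effect; nearly all actives have a fitted effect of over 50% in size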
EPAC2 antag: EPAC2 (human) antagonism | EPAC2 GEF exchange of Rap1B-BODIPY-GDP, fluorescence | hit rate 0.18% among 360,000 | Potency, µM (top dose mostly 114 µM), for inactives: at the top dose activity, negative = inhibition, hits mostly inhibitors | AID 720708; further: on the % scale 0 is the no-effect control and ±100 the full control effect; nearly all actives have a fitted effect of over 45% in size
EPAC2 ag: activates human EPAC2 exchange factor. Q8WZA2. EPAC2 activation, biochemical qHTS; response scale: 100% = 6.5 mM cAMP response. Potency, µM (top dose mostly 154 µM), without a hit: top-dose activation, most hits filed as activators. hit rate 0.079% among 360,000. AID 720711; further: nearly all actives have a fitted effect of over 50% in size
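In this primary screen, activation is scored as increased exchange of BODIPY-GDP from Rap1B by 100 nM EPAC2, with 50 uM GDP as competitor. Signal is normalized to the 6.5 mM cAMP agonist control.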
RGS4 inh: inhibitors of human regulator of G protein signaling 4 | P49798 | Transcreener GDP fluorescence polarization, RGS4-accelerated GTP hydrolysis | Potency, µM (doses to about 114 µM), without a hit: at the top dose activity change, negative = inhibition, most hits filed as inhibitors | hit rate 0.039% among 390,000; further: on the % scale 0 is the no-effect control and ±100 the full control effect; nearly all actives have a fitted effect of over 75% in size
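MLSMR compounds (23 nl, pin-transferred) preincubated 10 min at room temperature with a 500nM (2x) first reagent, then RGS4 at 900nM (2x) plus Transcreener GDP mix added; fluorescence polarization (620/688 nm) read before and after 90 min at 30 °C.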
An asterisk follows results filed as active; ? = inconclusive; · = not tested or not shown; [ ] = dose if it differs, or a comment. Compounds with a hit are over-represented: about 1.3% of the library has one in this group of screens. The call rests on the fitted dose curve; in most records, active means well fitted curve in the direction sought with a large enough effect; inconclusive means small, poorly fitted or top-dose-only effect, or another doubt; inactive means no such curve, though single readings can be large; an effect the other way counts as inactive or inconclusive. Potency means the concentration at half of the fitted maximal effect.

SMILES	EPAC1 ag	BRCA1 expr up	EPAC1 antagonist	EPAC2 antag	EPAC2 ag	RGS4 inh
O=C(c1cnn(-c2ccccc2)c1)c1cc(F)ccc1O	-6%	10µM*	-8%	3%	11%	-11%
Cc1ccc(C(=O)N/N=C\C=C\c2ccccc2[N+](=O)[O-])cn1	6%	-27%	-4%	-5%	6%	27%
Oc1oc(-c2ccccc2)nc1C=Nc1ccccc1	9%	35%	5%	3%	14%	-7%
COc1ccc(-c2csc(NC(=O)COC(=O)C3=COCCO3)n2)cc1	-15%	5µM*	-10%	22%	12%	-7%
O=C(O)c1ccc2oc(SCC(=O)N3CCCCC3)nc2c1	9%	7.1µM*	-5%	-5%	-4%	-28%
COc1ccc(-c2nnc(SCC(=O)Nc3ccc(C(C)=O)cc3)nc2-c2ccc(OC)cc2)cc1	·	·	·	·	·	-23%
CC1CCc2c(sc(NC(=O)c3cccs3)c2C(=O)O)C1 (configuration not stated)	0%	59%	-1%	6%	6%	-5%
COc1cccc2c1C(=O)c1c(O)c3c(c(O)c1C2=O)C[C@@](O)(C(C)=O)C[C@@H]3O[C@H]1C[C@H](N)[C@H](O)[C@H](C)O1	4%	-63%	15%	?	-9%	?
CCOc1ccc(N(CC(=O)Nc2c(C)n(C)n(-c3ccccc3)c2=O)S(=O)(=O)c2ccccc2)cc1	6%	0%	-4%	-13%	16%	1%
Cc1ccc(-n2ncc3c(=O)n(CC(=O)N(C)C)cnc32)cc1C	5%	56%	-8%	-12%	6%	8%
CC(C)=CC(=O)Nc1nnc(-c2ccccc2C)s1	-11%	3.5µM*	-14%	8%	5%	-5%
O=C(N/N=C/c1ccccc1O)c1cccc(C(F)(F)F)c1	-10%	-93%	7.9µM*	-9%	-3%	?
CCS(=O)(=O)N1CCC(c2nc(-c3ccc(C)cc3)no2)CC1	1%	30%	-11%	1%	-8%	13%
COc1ccc(CNc2nc3nc(C)c(Cl)c(C)n3n2)cc1	2%	?	1%	2%	-3%	1%
Nc1nc(-c2ccc3c(c2)OCCO3)cs1	2%	81%	9%	5%	-12%	0%
CCOc1ccc(NC(=O)Nc2ccon2)cc1	5%	10µM*	11%	-8%	-2%	17%
COc1ccc(CNC(=O)c2cnc(N3CCOCC3)c3ccccc23)cc1	·	·	·	·	·	-16%
O=C(N/N=C/c1cccnc1)c1cc(-c2ccccc2OCc2ccccc2)n[nH]1	12%	-62%	50µM*	-3%	16%	-24%
COC(=O)c1sc(-c2ccc(Cl)cc2)cc1NC(=O)c1ccccc1C(=O)O	4%	0%	?	-18%	-10%	-13%
COc1cc(/C=N/NC(=O)c2ccoc2C)ccc1O	-1%	?	-6%	6%	-6%	-2%
Cc1cccc(-c2nc3cc([N+](=O)[O-])ccc3o2)c1	-4%	2.5µM*	-15%	-1%	2%	7%
COc1cccc(C(=O)Nc2ccc3c(c2)C(=O)c2ccccc2C3=O)c1	2%	?	0%	-11%	1%	-30%[11.4 µM]
CSCC[C@H](NC(=O)[C@@H]1Cc2ccccc2CN1)C(=O)Nc1ccc2c(c1)OCCO2	3%	11µM*	3%	-9%	-1%	0%[56.9 µM]
COc1ccc(/[N+]([O-])=C/c2ccoc2)cc1	-5%	11µM*	-2%	9%	5%	?
O=C1/C(=C/C=C/c2ccccc2)Oc2c1ccc(O)c2CN1CCN(CCO)CC1	?	1%	31%	35%	?	-32%
SMILES	EPAC1 ag	BRCA1 expr up	EPAC1 antagonist	EPAC2 antag	EPAC2 ag	RGS4 inh
CCOC1=CC2=C(C(=O)C(Cl)=CC2=O)[C@@H]2CN(S(=O)(=O)c3ccc(C)cc3)[C@@H](c3ccccc3)[C@H]12	-5%	-30%	56µM*	-4%	2%	·
COc1ccc(NC(=O)COc2cccnc2[N+](=O)[O-])cc1OC	3%	0%	5%	14%	-1%	-2%
O=S(=O)(Nc1ccc(-c2nc3cccnc3s2)cc1)c1ccccc1F	0%	10µM*	-10%	16%	-5%	-7%
CCOc1ccc(C(=O)COC(=O)C2COc3ccccc3O2)cc1 (configuration not stated)	-7%	-6%	0%	-1%	-8%	4%
CC(C)CC(=O)Nc1ccc(Nc2ccccc2)cc1	-19%	48%	-5%	13%	3%	-2%[11.4 µM]
COc1cc(C2CC(=O)C3=C(C2)Nc2ncnn2C3c2cccs2)cc(OC)c1OC (configuration not stated)	-4%	-2%	6%	3%	3%	-8%
N#CC1=C2C=Cc3ccccc3N2CCCC1=O	2%	2.5µM*	-19%	-3%	8%	10%[11.4 µM]
COc1cc(/C=C/C(=O)c2ccc3c(c2)OCCO3)cc(Br)c1OCC(=O)N(C)C	15%	-98%	79µM*	-3%	4%	?
CC(C)(C)c1ccc(S(=O)(=O)CCc2ccccn2)cc1	-3%	14µM*	-8%	1%	5%	19%
COC(=O)c1sc(-c2ccc(Cl)cc2)cc1N	13%	4µM*	10%	-2%	-13%	-20%
CSc1ccc(CC(=O)N2CCC(n3nccc3NC(=O)C3CC3)CC2)cc1	14%	2.8µM*	1%	-1%	7%	6%
Cc1ccsc1C(=O)OCC(=O)c1ccc[nH]1	10%	5.6µM*	-7%	-2%	16%	-32%
CS(=O)(=O)N1CCN(c2nc3ccccc3s2)CC1	2%	13µM*	5%	-1%	-5%	-1%
Cn1c(C(=O)NCc2ccccn2)cc2c(=O)n3ccccc3nc21	-5%	5µM*	5%	7%	7%	-18%
COc1ccc(-n2c(SCC(=O)Nc3nccs3)nc3sc4c(c3c2=O)CCN(C)C4)cc1	4%	-22%	20%	13%	12%	-48%
CS(=O)(=O)N1N=C(c2ccco2)CC1c1ccc(Cl)cc1Cl (configuration not stated)	4%	0%	-5%	10µM*	6%	0%
Cc1ccc(C(=O)NCC(=O)NC23CC4CC(CC(C4)C2)C3)cc1	-5%	6.3µM*	12%	1%	1%	21%
Cc1cc(C)c(N=C2SCC(=O)N2Cc2ccco2)c(C)c1	12%	-13%	-17%	-29%	26%	-10%
CCN(CC)c1ccc2cc(-c3nc4ccccc4n3C)c(=O)oc2c1	27%	-19%	-15%	17%	11%	-39%
O=c1c(O)c(-c2ccccc2)oc2cc(O)cc(O)c12	-21%	?	-19%	-12%	8%	-4%
